RAD52 inh – RAD52 (human) annealing inhibition | inhibition, % at 18.7 µM | 360,000 tested, 0.46% active | P43351 | AID 651710 | recombinant RAD52 DNA annealing, FRET fluorescence;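 active = every replicate showing at least 50% inhibition; inconclusive = mean inhibition at least 50% but not in every replicate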
Target sequence (P43351 whole entry, looked up): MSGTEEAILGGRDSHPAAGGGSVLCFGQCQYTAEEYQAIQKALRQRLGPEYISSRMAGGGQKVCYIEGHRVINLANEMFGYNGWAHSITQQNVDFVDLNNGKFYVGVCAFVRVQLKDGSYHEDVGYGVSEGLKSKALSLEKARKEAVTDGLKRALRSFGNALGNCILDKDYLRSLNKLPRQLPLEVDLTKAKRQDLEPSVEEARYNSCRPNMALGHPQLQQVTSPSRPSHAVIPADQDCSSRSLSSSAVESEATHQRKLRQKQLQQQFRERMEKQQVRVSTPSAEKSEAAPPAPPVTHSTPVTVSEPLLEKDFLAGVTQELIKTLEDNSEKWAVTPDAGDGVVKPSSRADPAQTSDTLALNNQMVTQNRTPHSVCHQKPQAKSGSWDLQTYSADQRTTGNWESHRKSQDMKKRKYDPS
CASP6 VEID inh – blocks human caspase-6 cleavage activity. P55212. purified caspase-6, Z-VEID-R110 cleavage fluorescence. inhibition, % at 12.5 µM. 350,000 tested, 0.53% active. AID 686996;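 active = mean inhibition across replicates at least about 35%, with every replicate also reaching that limit, limit read from the data; inconclusive = only one of the two criteria met; inactive = neither criterion met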
Target sequence (P55212 24-179 limits assumed): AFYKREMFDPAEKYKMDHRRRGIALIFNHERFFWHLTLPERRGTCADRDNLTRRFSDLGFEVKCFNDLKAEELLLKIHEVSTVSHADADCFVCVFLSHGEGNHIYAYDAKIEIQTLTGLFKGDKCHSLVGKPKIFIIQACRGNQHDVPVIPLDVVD
Target sequence (P55212 194-293 limits assumed): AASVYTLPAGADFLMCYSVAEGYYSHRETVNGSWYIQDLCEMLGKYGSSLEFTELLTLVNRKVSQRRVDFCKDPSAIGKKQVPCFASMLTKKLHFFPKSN
RAD54 branch – RAD54 (human) branch migration inhibition. Q92698. RAD54 Holliday junction branch migration, FAM/BHQ fluorescence. inhibition, % at 10.4 µM. 360,000 tested, 0.14% active. AID 602329;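 active = mean normalized replicate activity at least 40 and at least half of replicates scoring 40 or more; inconclusive = only one of the two criteria met; inactive = mean below 40 and under half of replicates reaching 40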;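 also: inhibitors cause a drop in the FAM fluorescence signal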
NSD2 inh – NSD2 (human) methyltransferase inhibition; O96028; NSD2 peptide methylation, AlphaScreen, 120 min; inhibition, % at 12.5 µM; 310,000 tested, 0.54% active; AID 743445; in the data active = inhibition above about 50%
N-glyco inh – N-linked glycosylation inhibition. D54 ERlucT glycosylation luciferase reporter, 24 h; percent of 100 nM tunicamycin response. reporter increase, % at 12.5 µM. 360,000 tested, 0.23% active. AID 588692;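 active = mean luciferase reporter signal, scaled so untreated is 0 and the glycosylation-blocking control 100, at or above a set limit in every replicate; inconclusive = mean reaches the limit but not every replicate does; inactive = mean below the limit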;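 also: luciferase carries N-glycosylation sites so blocking glycosylation raises the light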
RAD52 DNA ctr – DNA binding artifact in RAD52 counter-screen; shares compounds with RAD52 inh; Salmon sperm DNA/acridine orange FP displacement; AC50, µM; 1,000 tested, 8% active;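 active = fitted half-maximal concentration for signal loss at or below twice the highest dose tested, in every separate run, actives reach about 64 µM in these data; inconclusive = runs disagree, or flat partial signal loss, or poor fit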
Each line names hits and unclear results; the compound was inactive in the other large screens (follow-up assays come after a bar, where shown); ! = not confirmed by another sample. Sampled rows, rich in hits. Any-hit rate of the full collection: about 1.2%.

CCN(CC)CCNC(=O)c1cc(-c2ccco2)nc2ccccc12	RAD52 inh 77.8 (no result: RAD54 branch) | RAD52 DNA ctr inactive
CCN(CC)CCNc1nc(-c2cccs2)c(CC(=O)O)s1	RAD52 inh 88.2 | RAD52 DNA ctr inactive
CCN(CC)CCNc1ccc(CO)c2oc3cc(Cl)ccc3c(=O)c12	RAD52 inh 56.6, RAD54 branch 104.8, N-glyco inh 34.8 | RAD52 DNA ctr inactive
CC(C)Nc1ccc(Nc2ccnc3cc4ccccc4cc23)cc1	RAD52 inh 99.0 (no result: RAD54 branch, NSD2 inh) | RAD52 DNA ctr 22.4µM
Cc1ccccc1S(=O)(=O)N[C@H]1CC[C@H](CCn2cc(-c3ccccc3)nn2)O[C@@H]1CO	none (no result: NSD2 inh, N-glyco inh)
COc1ccc(C)cc1NCc1ccc([N+](=O)[O-])cc1	none
CN(C)CCNc1ccc(CO)c2oc3ccc(O)cc3c(=O)c12	RAD52 inh 80.9 (no result: RAD54 branch, NSD2 inh) | RAD52 DNA ctr 55.2µM
OCCSc1nc(-c2ccccc2)nc2ccc(F)cc12	none (no result: RAD54 branch)
OC1CC2CCC(C1)N2CCCN1c2ccccc2Sc2ccc(Cl)cc21 (stereo not given)	RAD52 inh 90.5 | RAD52 DNA ctr inactive
CC(C)NC(=O)N(C)C[C@H]1Oc2ccc(NS(C)(=O)=O)cc2C(=O)N([C@H](C)CO)C[C@H]1C	none (no result: NSD2 inh, N-glyco inh)
CCC1CCCCN1C(=O)CSc1nc(N)cc(=O)[nH]1 (stereo not given)	none
CCOC(=O)c1c(CSc2ccc(CC)cc2)oc2ccc(O)c(CN(C)C)c12	RAD52 inh 57.8 | RAD52 DNA ctr inactive
COc1cc2sc3ccc(-c4ccc(CN5CCOCC5)cc4)cc3c(=O)c2cc1OC	RAD52 inh 92.7 (no result: NSD2 inh) | RAD52 DNA ctr inactive
CCOC(=O)[C@]12CCC=C1N(Cc1ccc(Cl)cc1Cl)C(=O)[C@H](CC(=O)NCCC(C)C)C2	none (no result: RAD54 branch, NSD2 inh, N-glyco inh)
COc1ccc(S(=O)(=O)N(C)C[C@@H]2Oc3c(NS(=O)(=O)c4ccc(Cl)cc4)cccc3C(=O)N([C@@H](C)CO)C[C@@H]2C)cc1	none (no result: RAD52 inh, CASP6 VEID inh, NSD2 inh, N-glyco inh)
CCCC(=O)Nc1ccc(NCc2ccc(C)s2)cc1	none
O=C(N[C@@H]1CC[C@@H](CCNS(=O)(=O)c2ccccc2)O[C@@H]1CO)c1cccnc1	none (no result: NSD2 inh, N-glyco inh)
CCC(=O)N1C[C@@H](C)[C@@H](OC)CN(C)C(=O)c2cc(NC(=O)CC(F)(F)F)ccc2OC[C@@H]1C	none (no result: RAD54 branch, NSD2 inh, N-glyco inh)
COc1cc2nc(N(CCN(C)C)C(=O)c3ccc4ccccc4c3)sc2cc1OC	none (no result: RAD52 inh, CASP6 VEID inh)
COc1ccc(NC(=O)Nc2ccc3c(c2)CC(=O)N([C@H](C)CO)C[C@@H](C)[C@H](CN(C)Cc2ccc(-c4ccccc4)cc2)O3)cc1	none (no result: NSD2 inh, N-glyco inh)
CN(C)C(=O)c1ccc(-c2ccc3c(c2)[C@H]2[C@H](CCN2C(=O)c2ccccn2)[C@H](CO)N3)cc1	none (no result: RAD52 inh, CASP6 VEID inh, NSD2 inh, N-glyco inh)
CN1CCN(CCCNC(=O)c2cc3c(=O)n(C)c4ccccc4c3s2)CC1	RAD52 inh 62.3, RAD54 branch 63.5 (no result: NSD2 inh) | RAD52 DNA ctr inactive
CCN1CCN(c2cc(C)c3cc(NC(=S)N4CCN(c5ccc(F)cc5)CC4)ccc3n2)CC1	none
CN(C)CCCN(C(=O)c1ccc(Br)s1)c1nc2cc3c(cc2s1)OCCO3	RAD52 inh 68.4 | RAD52 DNA ctr inactive
CCN(CC)CCN(C(=O)c1ccc(Br)s1)c1nc2cc3c(cc2s1)OCCO3	none (no result: RAD54 branch)
CN1CCN(C(=O)C[C@@H]2CC[C@H]3[C@@H](COC[C@H](O)CN3C(=O)Nc3cc(Cl)cc(Cl)c3)O2)CC1	none (no result: NSD2 inh, N-glyco inh)
CC=Cc1ccc2n(c1=O)C[C@H]1[C@H](CO)[C@@H](C(=O)NC3CCCCC3)N(C(=O)C3CC3)[C@@H]21 (mixture of isomers)	none (no result: NSD2 inh, N-glyco inh)
CCOC(=O)c1cc(-c2ccco2)nn1-c1ccc(C)cc1	none (no result: RAD54 branch)
CC1(C)Cc2c(C#N)c(NCc3ccco3)nc(-c3ccco3)c2CO1	none (no result: RAD52 inh, CASP6 VEID inh)
COc1cc2c(cc1OC)CN(c1nc(CN3CCCC3)nc3sc(C)c(C)c13)CC2	RAD52 inh 65.3 (no result: RAD54 branch) | RAD52 DNA ctr inactive
CCN1CCN(c2ncnc3c2cnn3-c2ccccc2)CC1	none (no result: NSD2 inh)
O=C(C[C@H]1C=C[C@@H](NC(=O)C2CC2)[C@@H](CO)O1)NCc1ccccc1Cl	none (no result: NSD2 inh, N-glyco inh)
CCCC#Cc1ccc2c(c1)O[C@H](CN(C)C(=O)C1CCC1)[C@H](C)CN([C@@H](C)CO)S2(=O)=O	none (no result: NSD2 inh, N-glyco inh)
CCSc1ccc2c(c1)N(CCCN1CCN(C)CC1)c1ccccc1S2	RAD52 inh 63.2 (no result: NSD2 inh) | RAD52 DNA ctr inactive
OCCN1CCN(CC/C=C2/c3ccccc3Sc3ccc(C(F)(F)F)cc32)CC1	RAD52 inh 58.5 (no result: NSD2 inh) | RAD52 DNA ctr inactive
C[C@@H]1CCCCO[C@@H](CN(C)Cc2ccc(Cl)c(Cl)c2)[C@H](C)CN([C@@H](C)CO)C(=O)c2cc(NC(=O)Nc3ccc(F)cc3)ccc2O1	none (no result: NSD2 inh, N-glyco inh)
OCCN1CCN(CCCN2c3ccccc3Sc3ccc(C(F)(F)F)cc32)CC1	RAD52 inh 55.9, RAD54 branch inconclusive (no result: NSD2 inh) | RAD52 DNA ctr inactive
OC(CON=C1c2ccccc2-c2ccccc21)CN1CCNCC1 (stereo not given)	RAD52 inh 69.6, RAD54 branch 72.0 | RAD52 DNA ctr inactive
Cc1ccc(S(=O)(=O)CCC(=O)NC2CCCCC2)cc1	none
CC1(C)Cc2nc3[nH]c(=S)[nH]c(=O)c3cc2CO1	none
CCCCCCCCCCCCCCCC(O)C[N+](C)(C)CCO (stereo not given)	RAD52 inh 80.1 (no result: RAD54 branch) | RAD52 DNA ctr 35.4µM
CCN1CCN(c2ccc(N=Cc3ccc(O)cc3O)cc2)CC1	RAD52 inh 91.1 (no result: RAD54 branch) | RAD52 DNA ctr inactive
CN(C)CCCN(C(=O)c1cc2cc([N+](=O)[O-])ccc2s1)c1nc2cc3c(cc2s1)OCCO3	RAD52 inh 50.6 (no result: NSD2 inh) | RAD52 DNA ctr inactive
C[C@H]1CCCCO[C@@H](CN(C)C(=O)c2ccncc2)[C@@H](C)CN([C@@H](C)CO)C(=O)c2cc(NC(=O)NC3CCCCC3)ccc2O1	none (no result: RAD52 inh, CASP6 VEID inh, NSD2 inh, N-glyco inh)
CN1CCN(CCCN2c3ccccc3Sc3ccc(Cl)cc32)CC1	RAD52 inh 79.4 (no result: CASP6 VEID inh, NSD2 inh) | RAD52 DNA ctr inactive
CCOc1nc(NCCO)nc(Nc2cc(Cl)ccc2OC)n1	none (no result: RAD54 branch)
CN(C)CCNC(=O)c1csc(Nc2cccc3ccccc23)n1	RAD52 inh 50.9 | RAD52 DNA ctr inactive
C[C@H](CO)N1C[C@H](C)[C@H](CN(C)C(=O)Nc2ccccc2)OCCCC[C@H](C)Oc2ccc(NS(C)(=O)=O)cc2C1=O	none (no result: NSD2 inh, N-glyco inh)
CCN1CCN(Cc2ccc(NC(=O)c3ccc(C)c(NC(=O)c4csc(-c5ccncc5)n4)c3)cc2C(F)(F)F)CC1	RAD52 inh 74.8 (no result: NSD2 inh) | RAD52 DNA ctr inactive
CCN1CCN(Cc2ccc(NC(=O)c3cc(NC(=O)c4ccno4)cc(OC)c3)cc2C(F)(F)F)CC1	RAD52 inh 56.5! (no result: NSD2 inh) | RAD52 DNA ctr inactive
COc1ccc(CN(C)C[C@@H]2OCCCC[C@@H](C)Oc3ccc(NS(=O)(=O)c4ccc(Cl)cc4)cc3C(=O)N([C@H](C)CO)C[C@H]2C)cc1	none (no result: NSD2 inh, N-glyco inh)
CCN1CCN(Cc2ccc(NC(=O)c3cc(NC(=O)c4cc5cccc(OC)c5o4)cc(OC)c3)cc2C(F)(F)F)CC1	RAD52 inh 93.6! (no result: NSD2 inh) | RAD52 DNA ctr inactive
Cc1oc2ccc(OS(C)(=O)=O)cc2c1C(=O)OC(C)C	none (no result: CASP6 VEID inh, RAD54 branch)
CCN1CCN(Cc2ccc(NC(=O)c3cc(NC(=O)c4cncc(-c5cccs5)c4)cc(OC)c3)cc2C(F)(F)F)CC1	RAD52 inh 75.8 (no result: NSD2 inh) | RAD52 DNA ctr inactive

High-throughput results as filed in PubChem BioAssay.
